ChEMBL document CHEMBL3988442, “University of Dundee, Small-Polar-MMV Screening Library” (2021)
About 13,000 (27%) of roughly 48,000 compounds showed an effect of 50% or more. The list shows a part of the results.

What follows are compounds tested on Wolbachia pipientis (assay: Anti-Wolbachia Cell-Based Screen). Conditions: 5 µM.
Assay type: functional
Set-up: scale not given: in the data most compounds retested in dose-response had high values

Q: For `O=c1c2cccc(F)c2ncn1CCN1CCOCC1`, which “Percent Effect” value is on record?
A: 0.8234%

Q: How did the “Percent Effect” value turn out when `Nc1nccnc1C1CN(C(=O)COc2cccnc2)CCO1` (stereo not drawn) was run?
A: 107.6%

Q: With `COc1ccc(CNC(=O)NCc2c(C)cc(C)[nH]c2=O)cc1` as the compound, how does the “Percent Effect” value read?
A: -8.384%

Q: With `CCCc1nnc(N(C)CC2CCN(CC(C)C)CC2)o1` as the compound, how does the “Percent Effect” value read?
A: -8.883%

Q: For `Cc1ccc(C(=O)NC2CCN(C)CC2)cc1N(C)S(C)(=O)=O`, which “Percent Effect” value is on record?
A: 12.36%

Q: `Cc1cc(C)n(CC2CCCCN2CCCS(N)(=O)=O)n1` (stereo not drawn) was tested. Which “Percent Effect” value did it give?
A: 6.399%

Q: How did the “Percent Effect” value turn out when `Cc1ccccc1C(=O)N1C[C@@H]2OCCN(c3ncccn3)[C@@H]2C1.O=C(O)C(F)(F)F` was run?
A: 105.7%

Q: Which “Percent Effect” value does the source give for `Cc1cn(CC(=O)NC2CCN(CC3CC3)CC2)c2ccccc12` here?
A: -11.31%

Q: With `CNC(=O)[C@@H]1C[C@@H](N)CN1c1nc(N2CCCC2)nc(C)c1C` as the compound, how does the “Percent Effect” value read?
A: 2.441%

Q: With `CC(C)=CCC1(CO)CCCN(Cc2nccs2)C1` (stereo not drawn) as the compound, how does the “Percent Effect” value read?
A: 1.266%

Q: Which “Percent Effect” value does the source give for `CN(Cc1noc(C2CC2)n1)C1CCN(CC(=O)N2CCOCC2)C1` (stereo not drawn) here?
A: 87.19%

Q: How did the “Percent Effect” value turn out when `CC(C)[C@@H]1CN(Cc2cnc3c(S(C)(=O)=O)cnn3c2)C[C@H]1N(C)C` was run?
A: -1.352%

Q: For `O=C(Cc1ccccc1)N1CC(=O)N(Cc2ccco2)CC(O)C1` (stereo not drawn), which “Percent Effect” value is on record?
A: 119.5%

Q: Which “Percent Effect” value does the source give for `O=C1NCCCc2[nH]c(-c3nc(C4CCCCC4)no3)nc21` here?
A: 4.619%

Q: With `CCC1CN(C(=O)c2cccc(O)c2)CCC(=O)N1Cc1ccccc1` (stereo not drawn) as the compound, how does the “Percent Effect” value read?
A: 8.552%

Q: With `NC(=O)C1CCN(Cn2nc(-c3ccc(F)cc3)oc2=O)C1` (stereo not drawn) as the compound, how does the “Percent Effect” value read?
A: 1.615%

Q: `CN1CCN(Cc2cn3c(n2)CN(Cc2ccc(F)cc2)CC3)CC1.O=C(O)C(F)(F)F.O=C(O)C(F)(F)F.O=C(O)C(F)(F)F` was tested. Which “Percent Effect” value did it give?
A: 107.8%

Q: Which “Percent Effect” value does the source give for `Cc1ccc(CN2C[C@H]3C(=O)N(CC4CC4)C[C@@]3(C(=O)O)C2)c(F)c1F` here?
A: 26.68%

Q: How did the “Percent Effect” value turn out when `CC(C)c1nsc(NC2CC(=O)N(C(C)(C)C)C2)n1` (stereo not drawn) was run?
A: 1.592%

Q: For `O=C(O)CCc1cn(C2CCN(c3ncccc3Cl)CC2)nn1`, which “Percent Effect” value is on record?
A: -1.723%

Q: How did the “Percent Effect” value turn out when `O=C(c1cnccn1)N1CC(S(=O)(=O)c2ccc(Cl)cc2)C1` was run?
A: 115.9%

Q: With `CC1CN(Cc2nccn2C)CCN1c1ccc2nncn2n1` (stereo not drawn) as the compound, how does the “Percent Effect” value read?
A: 2.712%

Q: Which “Percent Effect” value does the source give for `Cc1ccc(N2CC3(COCCN(Cc4nccs4)C3)OCC2=O)s1.O=C(O)C(F)(F)F` (stereo not drawn) here?
A: -2.22%

Q: For `CO[C@@H]1CC[C@H]2[C@H]1OCCN2Cc1ccc(F)c(F)c1.O=C(O)C(F)(F)F`, which “Percent Effect” value is on record?
A: 101.8%

Q: For `CN(Cc1cc(-c2ccncc2)no1)C(=O)[C@@H]1CSCN1C`, which “Percent Effect” value is on record?
A: 2.417%

Q: With `Cc1n[nH]c(C2CN(C(=O)c3ccc(=O)n(C)c3)CCO2)n1` (stereo not drawn) as the compound, how does the “Percent Effect” value read?
A: -1.43%

Q: Which “Percent Effect” value does the source give for `CCC(=O)Nc1ccc2c(c1)C1(CCOCC1)CN2CCOC.O=C(O)C(F)(F)F` here?
A: 101.5%

Q: With `O=C(O)C(F)(F)F.O=C(O)C(F)(F)F.c1cnc(N2CCOCC3(CCCN(CC4CCOCC4)C3)C2)nc1` (stereo not drawn) as the compound, how does the “Percent Effect” value read?
A: -3.791%

Q: For `Cc1nnc(NC(=O)NCc2cccnc2N(C)C)s1`, which “Percent Effect” value is on record?
A: 4.263%

Q: Which “Percent Effect” value does the source give for `Cn1cccc1-c1cc(C(=O)N2CCCC2c2nccs2)[nH]n1` (stereo not drawn) here?
A: -11.21%

Q: `C[C@@H]1CN(C(=O)Cn2ccc3ncccc3c2=O)C[C@H](C)O1` was tested. Which “Percent Effect” value did it give?
A: -28.32%

Q: `CC(C)(C)CC(=O)Nc1ccc(S(C)(=O)=O)nc1` was tested. Which “Percent Effect” value did it give?
A: 8.515%

Q: How did the “Percent Effect” value turn out when `CCS(=O)(=O)N1CCc2c(cccc2NCc2nc(C)c(C)o2)C1` was run?
A: 13.37%

Q: `CNc1nc2c(c(C(=O)N3CCCC3)n1)CN(Cc1nccn1C)CC2` was tested. Which “Percent Effect” value did it give?
A: 14.28%

Q: How did the “Percent Effect” value turn out when `N#Cc1cccc(CN2CC[C@@H]3CO[C@@H](CN4CCCC4)[C@@H]3C2)c1.O=C(O)C(F)(F)F.O=C(O)C(F)(F)F` was run?
A: -0.4401%

Q: With `O=C(NCCOCCO)[C@@]12CNC[C@@H]1CN(C1CCCC1)C2` as the compound, how does the “Percent Effect” value read?
A: -7.865%

Q: With `Clc1ccccc1-c1nc(CNC2CCc3ncnn3C2)co1` (stereo not drawn) as the compound, how does the “Percent Effect” value read?
A: 83.87%

Q: With `O=c1c(CN2CCSCC2)coc(O)c1CN1CCCC1` as the compound, how does the “Percent Effect” value read?
A: 112.9%

Q: For `c1nc2c(c(NC3CCc4ncnn4C3)n1)CCC2` (stereo not drawn), which “Percent Effect” value is on record?
A: -6.936%

Q: How did the “Percent Effect” value turn out when `Cc1cc(N[C@H]2CCCN(Cc3ccccc3)C2)n2nc(C)cc2n1` was run?
A: -7.34%

Q: Which “Percent Effect” value does the source give for `O=c1c(-c2ccnc(NC3CCCCC3)n2)cnc2sc(Cl)cn12` here?
A: 123.9%

Q: `CC(C)c1nnc2n1CCN(C(=O)c1ccc(Cn3cccc3)cc1)C2` was tested. Which “Percent Effect” value did it give?
A: -2.793%

Q: With `COCCC(=O)N1CCC(c2noc3nc(C)cc(C(F)(F)F)c23)CC1` as the compound, how does the “Percent Effect” value read?
A: 3.825%

Q: With `CC(=O)N1C[C@@H]2CC[C@H](C1)N(C(=O)CCc1n[nH]c3c1CCCC3)C2` as the compound, how does the “Percent Effect” value read?
A: -10.18%

Q: `CCNC(=O)N1CCC(NC(=O)NCCc2ccc(C)cc2C)C1` (stereo not drawn) was tested. Which “Percent Effect” value did it give?
A: 5.947%

Q: How did the “Percent Effect” value turn out when `CN(C)C(=O)N1CCCC(C(=O)N(C)Cc2cnc(N)nc2)C1` (stereo not drawn) was run?
A: 11.15%

Q: For `c1cc(CN2CCCC3(CCN(CC4CCCO4)CC3)C2)n[nH]1` (stereo not drawn), which “Percent Effect” value is on record?
A: 86.72%

Q: `CC(=O)N(C)Cc1nn(C)c2c1CN(Cc1ccsc1)C2.O=C(O)C(F)(F)F.O=C(O)C(F)(F)F` was tested. Which “Percent Effect” value did it give?
A: -3.994%

Q: With `CO[C@H]1CN(C(=O)c2cn3cc(C)ccc3n2)CC[C@@]12CCCO2` as the compound, how does the “Percent Effect” value read?
A: 93.74%

Q: With `CC(C)(C)c1coc([C@@H]2COCCN2Cc2cnc3ccccc3c2)n1` as the compound, how does the “Percent Effect” value read?
A: -14.41%

Q: For `O=C(NCC1CCCO1)c1coc(Cn2cnc3ccccc32)n1` (stereo not drawn), which “Percent Effect” value is on record?
A: 1.583%

Q: Which “Percent Effect” value does the source give for `COc1ccc(F)c(CN2CCC(c3cc(O)nc(C)n3)C2)c1.O=C(O)CC(O)(CC(=O)O)C(=O)O` (stereo not drawn) here?
A: -11.82%

Q: With `CCOc1ncnc2c1CCN(S(=O)(=O)c1ccccc1)CC2` as the compound, how does the “Percent Effect” value read?
A: 89.01%

Q: `N#CCCN(C(=O)CN1CCCC1C1CCCCC1)c1ccccc1` (stereo not drawn) was tested. Which “Percent Effect” value did it give?
A: -8.996%

Q: Which “Percent Effect” value does the source give for `COc1cccc(F)c1C(C)NC(=O)NCc1ccnc(C)n1` (stereo not drawn) here?
A: 15.11%

Q: How did the “Percent Effect” value turn out when `O=C1C(Sc2nc(=O)ccn2C2CC2)CCN1c1ccccc1` (stereo not drawn) was run?
A: -7.516%

Q: For `CC(CC(=O)N1CCN(c2cnccn2)CC1)c1ccc(F)cc1` (stereo not drawn), which “Percent Effect” value is on record?
A: 3.505%

Q: How did the “Percent Effect” value turn out when `CCOc1ccc(CNCCCn2ccnc2)cc1Br` was run?
A: 7.125%

Q: Which “Percent Effect” value does the source give for `CCN(C)c1ncnc2c1CCN(C(=O)c1ccsc1)CC2.O=C(O)C(F)(F)F` here?
A: -2.544%

Q: `Cc1ccccc1-c1noc(CN2CCC(N3CCNC3=O)CC2)n1` was tested. Which “Percent Effect” value did it give?
A: 89.22%

Q: With `CCN1CCN(C(=O)NCc2cc[nH]n2)CC1` as the compound, how does the “Percent Effect” value read?
A: 108.7%

Q: For `CNC(=O)C(C)(C)N1CCC[C@H]1C(=O)NC1CCCC1`, which “Percent Effect” value is on record?
A: 1.106%

Q: With `Cn1cc(C2CC(=O)NC23CCN(Cc2cccc(F)c2)CC3)cn1.O=C(O)C(F)(F)F` (stereo not drawn) as the compound, how does the “Percent Effect” value read?
A: 101.2%

Q: Which “Percent Effect” value does the source give for `O=C(CCc1ccsc1)NCC1CCN(Cc2cccs2)CC1` here?
A: -16.57%

Q: `Cc1cccc(C(=O)NCCS(=O)(=O)Cc2ccccc2)c1` was tested. Which “Percent Effect” value did it give?
A: -4.406%

Q: How did the “Percent Effect” value turn out when `O=C(C1CCCO1)N1CCc2nnc(Cn3cccc3)n2CC1` (stereo not drawn) was run?
A: -14.83%

Q: For `COCc1ncn2c1CN(C(=O)c1ccco1)CC2`, which “Percent Effect” value is on record?
A: 113.2%

Q: Which “Percent Effect” value does the source give for `CC(=O)N1CCOC(c2cncc(CCC(=O)N(C)C)n2)C1` (stereo not drawn) here?
A: 131.5%
